Here are results for 40 compounds from PubChem BioAssay (EPA / NIEHS).

Active and inactive are the calls of the source. The calls were made as follows: active = hit-call score of the fitted dose curve at least 0.9, where 1 is the maximum; inactive = score below 0.9.

A short description of the assay: CCTE_Harrill_HTTr_Apoptosis_MCF7: CCTE's 6-hour Apoptosis Assessment for the High-Throughput Transcriptomics (HTTr) Platform, in MCF-7 cells cultured in DMEM + 10% fetal bovine serum, Harrill Lab (AID 2284011). From the text: This is a cell-based assay that evaluates apoptosis using high content imaging to evaluate activation of caspase-3/7 using the CellEvent Caspase 3/7 Green detection reagent in 384-well format.One of seven assay components measured from the CCTE_Harrill_HTTr_Apoptosis assay. This was part of a full screening experiment. This is a cell-based assay that evaluates apoptosis in MCF-7 cells cultured in DMEM + 10% fetal bovine serum. High content imaging is used to evaluate activation of caspase-3/7 using the CellEvent Caspase 3/7 Green detection reagent. Measurements are taken at 6 hours after chemical dosing in 384-well format.The assay component endpoint CCTE_Harrill_HTTr_Apoptosis_MCF7 was analyzed with bidirectional fitting relation to DMSO as the negative control and baseline of activity. Using a type of viability reporter, gain-of-signal activity can be used to evaluate activation of caspase-3/7 using the CellEvent Caspase 3/7 Green detection reagent to understand changes in apoptosis. To generalize the intended target to other relatable targets, this assay endpoint is annotated to cell cycle, where the subfamily is apoptosis.
Chemicals were tested in MCF7 cells in an eight point dilution series with a six hour exposure duration.
As for `CCCC(=O)OCCc1ccccc1`, the result was inactive.

For `CCCCCCOC(=O)CCC`, the outcome was inactive. As for `CCOC(=O)c1ccc(N)cc1`, the entry is “inactive”; as for `O=C(O)CCCCCCCCCCCC(=O)O`, “inactive”. Consider `CC(O)C1CCCCC1` (stereo not given), for which the result was inactive. As for `CC1(C)COCN1`, the entry is “inactive”. As for `CN(c1nccc(=O)[nH]1)C1CCN(c2nc3ccccc3n2Cc2ccc(F)cc2)CC1`, the entry is “inactive”; as for `C1=CC2C3C=CC(C3)C2C1` (stereo not given), “inactive”; as for `CC(=O)C1(C)CC2=C(CCCC2(C)C)CC1C` (stereo not given), “inactive”.

In the case of `CC1CCC(C(C)C)C(O)C1` (stereo not given), the outcome was inactive. In the case of `CC(C)c1ccccc1O`, the outcome was inactive. As to `Clc1ccc(C(c2ccccc2Cl)C(Cl)Cl)cc1` (stereo not given), the result was inactive.

For `CC(=O)O[C@@H]1CC2CCC1(C)C2(C)C` (stereo not given in full), the outcome was inactive. As for `CC=Cc1ccc(OC)c(OC)c1`, the entry is “inactive”. Turning to `CC(=O)Nc1ccc(C(=O)CCl)cc1`, the result was inactive.

As to `Cc1cc(C)nc(NS(=O)(=O)c2ccc(N)cc2)n1`, the outcome was inactive.

As to `CS(=O)(=O)c1ccc(Cl)cc1`, the outcome was inactive. As for `CC(C)CCCCCCCCCCCCCCC(=O)O`, the entry is “inactive”; as for `CC(C)(CO)[C@@H](O)C(=O)NCCC(=O)O`, “inactive”; as for `C=CC(=O)OCCCC`, “inactive”. As for `OCc1cccc(Oc2ccccc2)c1`, the entry is “inactive”; as for `OC[C@H]1O[C@@H](Oc2ccc(O)cc2)[C@H](O)[C@@H](O)[C@@H]1O`, “inactive”; as for `Clc1cc(Cl)c(-c2c(Cl)c(Cl)cc(Cl)c2Cl)cc1Cl`, “inactive”. As to `CN(C)CCOC(C)(c1ccccc1)c1ccccn1` (stereo not given), the result was inactive. As for `Oc1c(Cl)cc(Cl)c(Cl)c1Cc1c(O)c(Cl)cc(Cl)c1Cl`, the entry is “inactive”; as for `COC(=O)c1ccc(C)cc1C1=NC(C)(C(C)C)C(=O)N1` (stereo not given) (tested in a mixture with another compound), “inactive”; as for `N[C@@H](Cc1cc(I)c(Oc2cc(I)c(O)c(I)c2)c(I)c1)C(=O)O`, “inactive”. As for `O=[N+]([O-])c1cccc(Cl)c1`, the entry is “inactive”. As for `CCCCCc1ccco1`, the entry is “inactive”.

Turning to `OCC#CCO`, the result was inactive. With `CCOC(=O)[C@@H](C)Oc1ccc(Oc2nc3ccc(Cl)cc3o2)cc1`, the result was inactive. As for `CC(C=O)Cc1ccc(C(C)(C)C)cc1` (stereo not given), the entry is “inactive”; as for `c1ccc(CCc2ccccc2)cc1`, “inactive”. As for `Cc1ccc(S(N)(=O)=O)cc1`, the entry is “inactive”; as for `CC(C)(C)CC(C)(C)c1ccc(OCCOCC[N+](C)(C)Cc2ccccc2)cc1`, “inactive”; as for `CCCCC1(COC(=O)CCC(=O)O)C(=O)N(c2ccccc2)N(c2ccccc2)C1=O`, “inactive”. As for `CCc1ccc(O)cc1`, the entry is “inactive”; as for `COc1ccc(COC(C)=O)cc1`, “inactive”. Take `CCCCCCCCCC(=O)OC`: the outcome was inactive. As for `O=c1c(O)c(-c2ccc(O)cc2)oc2cc(O)cc(O)c12`, the entry is “inactive”.
